In PubChem BioAssay (EPA / NIEHS) one finds outcome and AC50 data, which are given here for 14 molecules.

Records with an inconclusive call do not appear. Calls of active or inactive are those of the source. How the source made its calls, unless noted: active means hit-call score of the fitted dose curve at least 0.9, where 1 is the maximum; inactive means score below 0.9.

In test [1] the target is Myc proto-oncogene protein (Homo sapiens) (UniProt P01106). As to the kind of experiment: ATG_Myc_CIS: Attagene CIS-FACTORIAL HepG2 Assay for human Myelocytomatosis (Myc) Proto-Oncogene Transcription Factor (AID 2282990). As to conditions: HepG2, Attagene cis-reporter transcription factor activity; actives raise or lower the signal. The method, boiled down:
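Fluorescence intensity of reporter-specific cDNA fragments, separated by capillary electrophoresis, gives the signal. Transfected HepG2 cells carrying cis-promoter reporter constructs are incubated with compound for 24 h; DMSO serves as baseline.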

A short description of test [2]: ATG_NRF2_ARE_CIS: Attagene CIS-FACTORIAL HepG2 Assay for human Nuclear Factor Erythroid 2 Related Factor 2 (NFR2) response to Antioxidant Response Elements (ARE) (AID 2282992).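 On AC50: reporter mRNA level measured by RT-PCR and capillary electrophoresis fluorescence.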 As to conditions: HepG2 Attagene ARE/NRF2 reporter, transcription factor activity; actives raise or lower the signal. An outline of the steps:
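Fluorescence intensity of reporter-specific cDNA fragments, separated by capillary electrophoresis, reflects mRNA induction in transfected HepG2 cells at 24 h. Activity is fitted bidirectionally, DMSO serving as baseline.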

A short description of test [3]: ATG_Oct_MLP_CIS: Attagene CIS-FACTORIAL HepG2 Assay for human Octamer-Binding Transcription Factor (Oct) (AID 2282993). As to conditions: HepG2 Attagene cis-factorial Oct reporter, mRNA; actives raise or lower the signal. An outline of the steps:
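HepG2 cells transiently transfected with cis-element-driven reporter transcription units (endogenous TF activity); 24 h compound exposure. Reporter mRNA quantified by RT-PCR, 6-FAM labelling, HpaI digestion and capillary electrophoresis; bidirectional fit versus DMSO baseline.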

For test [4], the target named is Cellular tumor antigen p53 (Homo sapiens) (UniProt P04637). The test can be described thus: ATG_p53_CIS: Attagene CIS-FACTORIAL HepG2 Assay for human p53 Transcription Factor (AID 2282994). The conditions noted are these: HepG2 p53 cis-element reporter, Attagene mRNA; actives raise or lower the signal. The method, boiled down:
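Transiently transfected HepG2 (multiple cis reporter transcription units); exposure 24 h; reporter RNA via RT-PCR, 6-FAM extension, 2 h HpaI digest at 37 C, CE detection; DMSO baseline.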

Test [5] can be described thus: BSK_3C_TissueFactor: BioMAP Diversity Plus: 3C Assay for Tissue Factor Biomarker Activity (AID 2282997). The conditions noted are these: BioMAP 3C HUVEC, tissue factor biomarker readout; actives raise or lower the signal. The method, boiled down:
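Readout: Tissue Factor ELISA. Cells: human primary umbilical vein endothelium. Time: 24 h after dosing. Analysis: bidirectional fit, DMSO baseline.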

Test [6] is described as follows: BSK_3C_uPAR: BioMAP Diversity Plus: 3C Assay for Urokinase-type plasminogen activator receptor (uPAR) Biomarker Activity (AID 2282998). As to conditions: BioMAP 3C HUVEC, uPAR biomarker ELISA; actives raise or lower the signal. An outline of the steps: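 Primary human umbilical vein endothelial cells, 3C system; surface uPAR measured by ELISA 24 h after dosing. Cytotoxicity via SRB total protein in parallel cultures; bidirectional fit against DMSO.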
(In general: In an ELISA, binding on a coated surface is turned into a signal by an enzyme label.)

Test [7] in a line: BSK_3C_VCAM1: BioMAP Diversity Plus: 3C Assay for Vascular cell adhesion molecule 1 (VCAM1) Biomarker Activity (AID 2282999). As to conditions: BioMAP 3C HUVEC, VCAM1 ELISA, cytokine-stimulated; actives raise or lower the signal. The method, boiled down: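 HUVEC primary cells, 24 h compound exposure; VCAM-1 by ELISA; gain/loss of signal fitted bidirectionally vs DMSO baseline.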

Test [8] is described as follows: BSK_4H_Eotaxin3: BioMAP Diversity Plus: 4H Assay for Eotaxin 3 Biomarker Activity (AID 2283000). The conditions noted are these: primary human endothelial cells (HUVEC); actives raise or lower the signal. An outline of the steps: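 HUVEC, 24 h post-dose, ELISA for Eotaxin-3/CCL26. Gain or loss of signal fitted bidirectionally vs DMSO baseline.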
Test [9] has as its target human Peroxisome Proliferator-activated Receptor delta (PPARd), PPARD (gene 5467) (UniProt Q03181). As to the kind of experiment: ATG_PPARd_TRANS: Attagene TRANS-FACTORIAL HepG2 Assay for human Peroxisome Proliferator-activated Receptor delta (PPARd) (AID 2283002; active means hit-call score of the fitted dose curve at least 0.9, where 1 is the maximum). An outline of the steps: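 Fluorescence from capillary electrophoresis of labelled RT-PCR reporter fragments gives the signal; DMSO sets baseline. Cells: HepG2 transiently carrying GAL4-UAS reporter units plus chimeric nuclear receptor-Gal4 proteins, exposed to chemicals for 24 h.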

Read-out in test [10]: Intercellular Adhesion Molecule 1 (ICAM1), ICAM1 (gene 3383)
As to the kind of experiment: BSK_3C_ICAM1: BioMAP Diversity Plus: 3C Assay for Intercellular Adhesion Molecule 1 (ICAM1) Biomarker Activity (AID 2283003). As to conditions: primary human endothelial cells (HUVEC); actives raise or lower the signal. The method, boiled down:
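Chemicals are dosed onto primary human umbilical vein endothelium (3C system). After 24 h, ICAM-1 is measured by ELISA, and responses are fitted bidirectionally relative to DMSO.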

A short description of test [11]: BSK_3C_Proliferation: Cell Proliferation Assessment in the BioMAP Diversity Plus: 3C Assay (AID 2283006).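 Further: potency may reflect either rise or fall in cell number versus DMSO.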 The conditions noted are these: primary human endothelial cells (HUVEC). An outline of the steps:
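Cells (human umbilical vein endothelial, sub-confluent) receive test chemical; after 48 h they are fixed in 10% trichloroacetic acid, stained with 0.1% SRB and read at 560 nm. Activity is referenced to DMSO, fitting increases and decreases.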

The target of test [12] is Peroxisome proliferator-activated receptor gamma (Homo sapiens) (UniProt P37231). The test can be described thus: ATG_PPARg_TRANS: Attagene TRANS-FACTORIAL HepG2 Assay for human Peroxisome Proliferator-activated Receptor-gamma (PPARg) (AID 2283007; active means hit-call score of the fitted dose curve at least 0.9, where 1 is the maximum). An outline of the steps: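 Endpoint reflects upward reporter mRNA change versus DMSO controls. Setup: transiently transfected HepG2, GAL4-UAS reporters driven by chimeric NR-Gal4, 24 h incubation, RT-PCR with capillary electrophoresis read-out.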

Test [13] deals with Nuclear receptor subfamily 1 group I member 2 (Homo sapiens) (UniProt O75469). The test can be described thus: ATG_PXR_TRANS: Attagene TRANS-FACTORIAL HepG2 Assay for human Pregnane X Receptor (PXR) (AID 2283008; active means hit-call score of the fitted dose curve at least 0.9, where 1 is the maximum). An outline of the steps: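 Transient HepG2 transfectants carrying multiplexed reporter transcription units; PXR activity read through a Gal4 chimera. 24 h exposure. RT-PCR/CE fluorescence; upward curve fit referenced to DMSO.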

The target in test [14] is human Retinoic Acid Receptor gamma (RARg), RARG (gene 5916) (UniProt P13631). The test can be described thus: ATG_RARg_TRANS: Attagene TRANS-FACTORIAL HepG2 Assay for human Retinoic Acid Receptor gamma (RARg) (AID 2283009; active means hit-call score of the fitted dose curve at least 0.9, where 1 is the maximum). The method, boiled down:
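TRANS format measured activity of exogenous NR-GAL4 fusion (RARg) in transfected HepG2 liver cells after 24 h dosing. Induced reporter RNA was detected by RT-PCR/capillary electrophoresis fluorescence, analysed in the positive direction against DMSO.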

Test [15] has as its target human RAR-related Orphan Receptor beta (RORb), RORB (gene 6096) (UniProt Q92753). The test can be described thus: ATG_RORb_TRANS: Attagene TRANS-FACTORIAL HepG2 Assay for human RAR-related Orphan Receptor beta (RORb) (AID 2283010; active means hit-call score of the fitted dose curve at least 0.9, where 1 is the maximum). An outline of the steps:
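Transfect HepG2 with multiple GAL4-UAS reporter transcription units; dose chemicals for 24 h; isolate RNA, reverse-transcribe and PCR-amplify reporter sequences; label, digest and resolve fragments by capillary electrophoresis; fit increases relative to DMSO.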

Test [16] can be described thus: ATG_NF_kB_CIS: Attagene CIS-FACTORIAL HepG2 Assay for human Nuclear Factor Kappa B (NF-kB) (AID 2282991). As to conditions: HepG2 Attagene cis-factorial NF-kB reporter mRNA; actives raise or lower the signal. The method, boiled down: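 Endpoint from a 52-component multiplexed HepG2 reporter panel: cis-regulated transcription units transiently transfected, 24 h dosing, reporter mRNA quantified by RT-PCR and capillary electrophoresis, scored as increase or decrease against DMSO.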

Test [17] has as its target human Peroxisome Proliferator-activated Receptor alpha (PPARa), PPARA (gene 5465) (UniProt Q07869). The test can be described thus: ATG_PPARa_TRANS: Attagene TRANS-FACTORIAL HepG2 Assay for human Peroxisome Proliferator-activated Receptor alpha (PPARa) (AID 2283001; active means hit-call score of the fitted dose curve at least 0.9, where 1 is the maximum). An outline of the steps: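 HepG2, transient MRTU transfection, 24 h treatment. RT-PCR → FAM labelling → capillary electrophoresis. Fit vs DMSO, positive direction.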

The target in test [18] is human Retinoic Acid Receptor beta (RARb), RARB (gene 5915) (UniProt P10826). As to the kind of experiment: ATG_RARb_TRANS: Attagene TRANS-FACTORIAL HepG2 Assay for human Retinoic Acid Receptor beta (AID 2283004; active means hit-call score of the fitted dose curve at least 0.9, where 1 is the maximum). An outline of the steps: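 HepG2 cells transiently transfected with multiplexed GAL4-UAS reporter units expressing chimeric NR–Gal4 fusions; 24 h compound exposure. Reporter mRNA quantified by RT-PCR, 6-FAM labelling, HpaI digestion and capillary electrophoresis; gain-of-signal fitted against DMSO baseline.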

Test [19] addresses Retinoic acid receptor alpha (Homo sapiens) (UniProt P10276). As to the kind of experiment: ATG_RARa_TRANS: Attagene TRANS-FACTORIAL HepG2 Assay for human Retinoic Acid Receptor alpha (RARa) (AID 2283005; active means hit-call score of the fitted dose curve at least 0.9, where 1 is the maximum). An outline of the steps: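 HepG2 transiently transfected with multiplex GAL4-UAS reporter units including a human RARa–GAL4 chimera; 24 h compound exposure. Reporter mRNA quantified by RT-PCR, 6-FAM labeling and capillary electrophoresis; gain of signal versus DMSO.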

For test [20], the target named is human RAR-related Orphan Receptor gamma (RORg), RORC (gene 6097) (UniProt P51449). As to the kind of experiment: ATG_RORg_TRANS: Attagene TRANS-FACTORIAL HepG2 Assay for human RAR-related Orphan Receptor gamma (RORg) (AID 2283011; active means hit-call score of the fitted dose curve at least 0.9, where 1 is the maximum). An outline of the steps:
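Readout: reporter transcript induction (RT-PCR, fluorescent primer extension, capillary electrophoresis) after 24 h compound exposure of transiently transfected HepG2 cells carrying a RORg-Gal4 chimera and GAL4-UAS reporters; DMSO served as baseline, with increasing signal fitted.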

Retinoic acid receptor alpha (Homo sapiens), sequence (P10276 whole entry, looked up, the tested form may be a part): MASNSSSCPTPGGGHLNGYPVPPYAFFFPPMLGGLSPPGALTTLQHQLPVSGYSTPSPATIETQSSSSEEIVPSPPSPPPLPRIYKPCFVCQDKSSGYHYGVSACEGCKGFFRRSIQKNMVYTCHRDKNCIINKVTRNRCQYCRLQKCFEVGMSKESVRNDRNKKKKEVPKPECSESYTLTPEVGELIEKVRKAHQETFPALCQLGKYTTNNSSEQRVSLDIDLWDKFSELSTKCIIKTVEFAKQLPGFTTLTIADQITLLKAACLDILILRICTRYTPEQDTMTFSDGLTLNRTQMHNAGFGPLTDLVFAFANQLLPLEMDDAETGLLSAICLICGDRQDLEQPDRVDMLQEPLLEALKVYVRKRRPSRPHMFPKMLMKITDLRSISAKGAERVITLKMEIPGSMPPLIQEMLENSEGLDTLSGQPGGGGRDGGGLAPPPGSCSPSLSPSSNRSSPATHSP
human Peroxisome Proliferator-activated Receptor delta (PPARd), PPARD (gene 5467), sequence (Q03181 whole entry, looked up, the tested form may be a part): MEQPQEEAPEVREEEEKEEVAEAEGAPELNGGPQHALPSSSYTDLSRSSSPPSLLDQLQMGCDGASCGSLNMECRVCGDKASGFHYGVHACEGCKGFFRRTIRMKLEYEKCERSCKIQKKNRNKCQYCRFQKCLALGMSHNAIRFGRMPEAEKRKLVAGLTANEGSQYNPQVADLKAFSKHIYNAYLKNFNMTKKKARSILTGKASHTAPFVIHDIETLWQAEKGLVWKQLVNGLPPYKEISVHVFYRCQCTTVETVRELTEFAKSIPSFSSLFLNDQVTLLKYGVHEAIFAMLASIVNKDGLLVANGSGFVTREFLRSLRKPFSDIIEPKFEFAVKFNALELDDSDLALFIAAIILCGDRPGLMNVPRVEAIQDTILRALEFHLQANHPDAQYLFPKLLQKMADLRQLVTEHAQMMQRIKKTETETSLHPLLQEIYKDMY
human Retinoic Acid Receptor gamma (RARg), RARG (gene 5916), sequence (P13631 whole entry, looked up, the tested form may be a part): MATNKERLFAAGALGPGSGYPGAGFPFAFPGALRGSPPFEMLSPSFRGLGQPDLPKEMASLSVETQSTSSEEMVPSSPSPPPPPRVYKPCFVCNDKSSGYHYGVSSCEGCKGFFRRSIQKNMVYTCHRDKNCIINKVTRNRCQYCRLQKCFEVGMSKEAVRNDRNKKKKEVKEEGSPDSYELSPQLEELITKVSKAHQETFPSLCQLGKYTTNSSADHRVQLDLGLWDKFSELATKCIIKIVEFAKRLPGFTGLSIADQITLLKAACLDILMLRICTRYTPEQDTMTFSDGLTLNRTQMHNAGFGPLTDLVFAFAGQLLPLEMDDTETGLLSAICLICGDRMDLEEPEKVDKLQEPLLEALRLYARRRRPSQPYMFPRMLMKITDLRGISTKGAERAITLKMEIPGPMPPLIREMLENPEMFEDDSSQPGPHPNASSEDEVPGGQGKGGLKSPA
Peroxisome proliferator-activated receptor gamma (Homo sapiens), sequence (P37231 whole entry, looked up, the tested form may be a part): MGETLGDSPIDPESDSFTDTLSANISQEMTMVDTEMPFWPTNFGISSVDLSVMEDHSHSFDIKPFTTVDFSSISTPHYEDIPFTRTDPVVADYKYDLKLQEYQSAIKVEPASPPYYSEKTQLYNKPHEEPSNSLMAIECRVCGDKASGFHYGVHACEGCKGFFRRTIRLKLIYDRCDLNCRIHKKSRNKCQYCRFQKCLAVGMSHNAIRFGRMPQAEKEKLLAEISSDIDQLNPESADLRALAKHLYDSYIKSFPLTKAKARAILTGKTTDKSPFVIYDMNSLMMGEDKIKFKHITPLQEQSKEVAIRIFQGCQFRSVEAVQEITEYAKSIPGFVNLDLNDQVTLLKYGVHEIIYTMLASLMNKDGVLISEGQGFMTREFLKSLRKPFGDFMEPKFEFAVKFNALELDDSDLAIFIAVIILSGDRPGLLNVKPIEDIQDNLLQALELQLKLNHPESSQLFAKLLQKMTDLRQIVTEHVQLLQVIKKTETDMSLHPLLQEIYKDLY
human Peroxisome Proliferator-activated Receptor alpha (PPARa), PPARA (gene 5465), sequence (Q07869 whole entry, looked up): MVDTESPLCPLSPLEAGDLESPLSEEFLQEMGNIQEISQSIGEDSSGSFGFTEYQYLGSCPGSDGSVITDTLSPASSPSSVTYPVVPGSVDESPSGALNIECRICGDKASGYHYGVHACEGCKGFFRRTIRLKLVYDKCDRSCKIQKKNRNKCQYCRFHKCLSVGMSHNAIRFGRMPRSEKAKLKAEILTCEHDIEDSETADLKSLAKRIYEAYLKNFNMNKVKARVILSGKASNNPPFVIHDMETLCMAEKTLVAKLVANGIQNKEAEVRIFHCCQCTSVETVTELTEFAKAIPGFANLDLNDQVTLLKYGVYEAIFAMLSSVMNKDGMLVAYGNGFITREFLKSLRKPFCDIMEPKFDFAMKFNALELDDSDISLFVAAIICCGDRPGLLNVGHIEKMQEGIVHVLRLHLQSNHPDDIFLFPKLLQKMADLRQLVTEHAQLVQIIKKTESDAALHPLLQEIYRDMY
Myc proto-oncogene protein (Homo sapiens), sequence (P01106 whole entry, looked up, the tested form may be a part): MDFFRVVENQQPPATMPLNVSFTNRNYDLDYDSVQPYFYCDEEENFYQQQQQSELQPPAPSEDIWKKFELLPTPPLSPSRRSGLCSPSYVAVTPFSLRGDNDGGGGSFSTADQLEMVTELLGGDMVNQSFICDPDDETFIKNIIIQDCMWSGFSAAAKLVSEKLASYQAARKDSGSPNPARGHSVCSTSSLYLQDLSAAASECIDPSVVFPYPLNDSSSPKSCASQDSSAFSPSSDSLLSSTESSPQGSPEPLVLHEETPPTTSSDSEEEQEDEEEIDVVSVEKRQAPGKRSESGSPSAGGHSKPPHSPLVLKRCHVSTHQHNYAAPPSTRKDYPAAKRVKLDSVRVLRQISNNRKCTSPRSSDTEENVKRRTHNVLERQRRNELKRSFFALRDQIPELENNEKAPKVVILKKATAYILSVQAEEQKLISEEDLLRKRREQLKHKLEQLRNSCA
Nuclear receptor subfamily 1 group I member 2 (Homo sapiens), sequence (O75469 whole entry, looked up, the tested form may be a part): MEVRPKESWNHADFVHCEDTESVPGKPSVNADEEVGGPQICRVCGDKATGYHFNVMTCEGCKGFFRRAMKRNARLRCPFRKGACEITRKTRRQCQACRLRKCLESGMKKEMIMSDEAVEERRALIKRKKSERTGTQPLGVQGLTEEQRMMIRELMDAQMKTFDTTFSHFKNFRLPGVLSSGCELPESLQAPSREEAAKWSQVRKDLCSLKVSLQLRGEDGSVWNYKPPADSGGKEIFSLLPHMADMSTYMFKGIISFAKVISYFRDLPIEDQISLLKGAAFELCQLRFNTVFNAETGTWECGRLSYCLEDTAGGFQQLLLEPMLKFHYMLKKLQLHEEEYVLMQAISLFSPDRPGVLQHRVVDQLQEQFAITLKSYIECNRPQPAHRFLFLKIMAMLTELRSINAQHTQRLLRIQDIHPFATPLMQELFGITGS
human RAR-related Orphan Receptor beta (RORb), RORB (gene 6096), sequence (Q92753 whole entry, looked up, the tested form may be a part): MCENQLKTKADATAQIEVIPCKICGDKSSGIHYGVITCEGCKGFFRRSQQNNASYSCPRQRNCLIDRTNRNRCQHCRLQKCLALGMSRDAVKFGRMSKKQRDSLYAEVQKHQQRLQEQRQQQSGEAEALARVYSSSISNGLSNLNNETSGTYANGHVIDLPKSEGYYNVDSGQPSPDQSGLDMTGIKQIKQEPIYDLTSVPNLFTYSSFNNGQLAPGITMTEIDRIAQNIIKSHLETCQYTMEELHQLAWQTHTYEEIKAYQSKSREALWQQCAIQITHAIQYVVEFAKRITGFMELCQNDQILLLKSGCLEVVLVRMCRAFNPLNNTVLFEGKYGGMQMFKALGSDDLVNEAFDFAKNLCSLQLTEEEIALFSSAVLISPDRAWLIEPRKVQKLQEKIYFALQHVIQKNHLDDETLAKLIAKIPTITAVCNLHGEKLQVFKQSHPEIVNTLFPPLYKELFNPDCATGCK
human Retinoic Acid Receptor beta (RARb), RARB (gene 5915), sequence (P10826 whole entry, looked up, the tested form may be a part): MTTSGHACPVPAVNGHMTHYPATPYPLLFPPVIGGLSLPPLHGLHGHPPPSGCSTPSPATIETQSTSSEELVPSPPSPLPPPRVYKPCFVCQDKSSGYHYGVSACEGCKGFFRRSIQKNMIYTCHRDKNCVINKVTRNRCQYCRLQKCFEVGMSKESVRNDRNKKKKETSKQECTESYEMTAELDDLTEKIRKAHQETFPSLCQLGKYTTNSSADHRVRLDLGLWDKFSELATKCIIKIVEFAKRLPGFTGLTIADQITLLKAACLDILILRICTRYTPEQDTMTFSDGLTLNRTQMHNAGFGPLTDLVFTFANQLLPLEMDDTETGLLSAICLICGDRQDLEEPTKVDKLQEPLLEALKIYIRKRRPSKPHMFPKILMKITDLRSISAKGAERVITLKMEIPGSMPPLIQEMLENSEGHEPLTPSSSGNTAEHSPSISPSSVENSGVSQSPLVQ
Cellular tumor antigen p53 (Homo sapiens), sequence (P04637 whole entry, looked up): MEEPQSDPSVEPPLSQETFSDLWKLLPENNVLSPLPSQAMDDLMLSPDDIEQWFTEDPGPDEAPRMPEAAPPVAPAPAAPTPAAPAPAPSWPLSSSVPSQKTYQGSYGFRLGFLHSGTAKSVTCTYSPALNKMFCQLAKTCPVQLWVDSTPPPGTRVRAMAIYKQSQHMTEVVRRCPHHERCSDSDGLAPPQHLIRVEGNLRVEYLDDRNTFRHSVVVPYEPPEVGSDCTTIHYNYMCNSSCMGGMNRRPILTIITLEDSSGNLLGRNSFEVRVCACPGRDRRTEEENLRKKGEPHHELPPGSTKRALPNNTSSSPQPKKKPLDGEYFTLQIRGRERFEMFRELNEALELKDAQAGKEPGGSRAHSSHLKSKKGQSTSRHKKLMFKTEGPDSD

For `c1ccc(CCc2ccccc2)cc1`, the result in [1], in test [3], in test [4], in test [9] and in test [12] was inactive. Further, the AC50 (usually the concentration at which the activity in the assay is half-maximal) is 149 µM (active) in [2]; 14.5 µM (active) in test [5]; 36.7 µM (active) in test [6]; 29.8 µM (active) in [7]; 30.7 µM (active) in [8]; 30.9 µM (active) in test [10]. Besides, in test [11], the AC50 is 22.7 µM (active).

In the case of `CC(C)(C)c1ccc(C(=O)O)cc1`, the result in test [1], in test [2], in test [3], in test [4], in test [12] and in test [13] was inactive.

Consider `Nc1ccc2c(O)cc(S(=O)(=O)O)cc2c1`, for which the molecule was called inactive in test [1], in test [2], in [3], in test [4], in [13] and in [14]. Also, the outcome in test [15] was inactive.

As for `CC1(C)COCN1`, the molecule was classed as inactive in test [1], in [16], in test [4], in test [17], in test [18] and in test [19]. The molecule was classed as inactive in test [13].

As for `CCCC(=O)OCCc1ccccc1`, the molecule was classed as inactive in test [1], in [2], in test [3], in test [4], in test [13] and in [15].

As to `CCCCCC(=O)CC`, the call in test [1], in test [3], in [4], in test [9] and in [12] was inactive.

Consider `CC(O)C1CCCCC1` (centres undefined), for which the molecule was classed as inactive in test [1], in [3], in [17], in test [19], in test [12] and in test [14].

On to `CCCC1O[C@@H]2C[C@H]3[C@@H]4CCC5=CC(=O)C=C[C@]5(C)[C@H]4[C@@H](O)C[C@]3(C)[C@]2(C(=O)CO)O1` (some centres undefined), for which the result in test [1], in [17], in [18], in test [12] and in test [14] was inactive. Besides, the AC50 in test [2] is 78.9 µM (active); in [4] it was 37.5 µM (active); in [13], 1.36 µM (active).

As to `CCCCCCCCN1CCCC1=O`, the molecule was called inactive in test [1], in test [3] and in test [14]. Also, the AC50 in test [4] is 72.6 µM (active); in test [13], 7.53 µM (active).

On to `CN1CCOCC1`, for which the molecule was called inactive in test [1], in test [2], in test [3], in test [18], in test [19] and in test [14]. Further, in test [15], the molecule was classed as inactive.

With `CN(C)CCOC(C)(c1ccccc1)c1ccccn1` (centres undefined), the molecule was classed as inactive in test [1], in [3], in test [4], in test [9], in test [13] and in test [14]. In test [15], the molecule was called inactive.

Regarding `CC(C)NCC(O)COc1ccc(CC(N)=O)cc1` (centres undefined), the molecule was classed as inactive in test [1], in [4], in [19], in [12], in test [13] and in test [15].

On to `O=C(O)c1ccc(O)cc1`, for which the result in test [1], in test [2], in [3], in test [17], in test [9] and in [18] was inactive. In addition, the call in [19], in [12], in test [13], in test [14], in test [15] and in test [20] was inactive.

With `COCCOCCOCCO`, the outcome in test [1], in [2], in test [4], in test [17] and in test [15] was inactive.
